SMN2 splice up = SMN2 splice variant enhancement. HEK293 SMN2-luciferase splicing reporter, luminescence, 30-36 h. AID 1458. Potency, µM (series often up to 46.1 µM), actives largely listed as activators. 2.8% of 210,000 active; note: nearly all actives have a fitted effect of over 55% in size
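HEK293 cells carry an SMN2 minigene-luciferase reporter in which exon 7 inclusion puts luciferase in frame. Cells were seeded at 2000 cells/well, attached for 10-12 hours, then exposed to compounds for 30-36 hours at 37C before ONE-Glo luminescence.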
ELG1 genotoxic = inducers of genotoxicity in HEK293T ELG1-luciferase cells | Potency, µM (doses to about 46 µM), usual class: activators | AID 504466 | 1.3% of 330,000 active | HEK293T ELG1-luciferase reporter, luminescence, 16 h; note: nearly all actives have a fitted effect of over 60% in size
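Quantitative HTS format in 1536-well plates. HEK293T ELG1-luciferase reporter cells receive test compound and are incubated 16 hr at 37 °C, 5% CO2; ONE-Glo added, 30 min room temperature, then luminescence read.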
FLuc modulator = firefly luciferase modulation, counter-screen for miR-21 project; purified FLuc, Km substrates, luminescence inhibition; P08659; Potency, µM (highest dose often 57.5 µM), usual class: inhibitors; 6.9% of 360,000 active; note: nearly all actives have a fitted effect of over 55% in size
Target sequence (P08659 whole entry, looked up): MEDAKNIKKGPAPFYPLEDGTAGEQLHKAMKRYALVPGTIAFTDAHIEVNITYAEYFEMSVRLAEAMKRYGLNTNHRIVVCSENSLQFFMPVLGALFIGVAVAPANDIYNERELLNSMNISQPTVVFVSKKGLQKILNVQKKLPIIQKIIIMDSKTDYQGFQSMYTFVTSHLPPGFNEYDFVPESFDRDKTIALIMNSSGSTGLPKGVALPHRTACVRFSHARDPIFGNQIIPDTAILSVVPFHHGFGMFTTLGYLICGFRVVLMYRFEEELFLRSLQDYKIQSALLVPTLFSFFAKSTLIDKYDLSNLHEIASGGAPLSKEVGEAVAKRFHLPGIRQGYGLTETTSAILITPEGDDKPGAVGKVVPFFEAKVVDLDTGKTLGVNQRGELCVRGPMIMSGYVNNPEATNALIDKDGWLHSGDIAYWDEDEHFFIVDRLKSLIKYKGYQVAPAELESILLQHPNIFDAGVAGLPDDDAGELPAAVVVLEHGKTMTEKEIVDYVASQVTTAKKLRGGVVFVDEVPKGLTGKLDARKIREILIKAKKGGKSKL
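Biochemical qHTS of compounds, final roughly 60 µM downward over six points, against 10 nM purified firefly luciferase using Km concentrations of substrates (10 uM D-luciferin, 10 uM ATP) in Tris acetate pH 7.5 buffer; luminescence output.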
NPC1 prom act = NPC1 promoter activation | Huh7 NPC1 promoter luciferase reporter, 24 h | Potency, µM (series often up to 9.22 µM), hits mostly activators | 2.4% of 320,000 active; note: nearly all actives have a fitted effect of over 60% in size
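In 1536-well qHTS, Huh7 cells harboring an NPC1 promoter–luciferase construct received compound for 24 h; activation was quantified by luminescence following luciferase reagent addition.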
ELG1 repair inh = ELG1-dependent DNA repair inhibition; HEK293T ELG1-luciferase reporter, luminescence, 16 h; DNA damage induced by 5-fluorouridine; Potency, µM (top dose mostly 46.1 µM), most hits filed as inhibitors; 2.3% of 330,000 active; note: nearly all actives have a fitted effect of over 55% in size
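In this reporter screen, reduction of luminescence relative to DMSO vehicle indicated activity. Compounds and 5-fluorouridine were added together to 2,000 cells per well, incubated for 16 hr at 37 °C, then developed with ONE-Glo.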
Rab9 prom act = Rab9 promoter activation. Huh7 Rab9 promoter-luciferase reporter, luminescence, 24 h. AID 485297. 2.8% of 320,000 active. Potency, µM (titrated, usually from 9.22 µM), hits mostly activators; note: nearly all actives have a fitted effect of over 60% in size
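Rab9 promoter-driven luciferase in stably transfected Huh7 cells; 1500 cells/well rested 2 h, exposed to compound in DMSO for 24 h at 37 °C, 5% CO2. Luminescence read 10 min after adding luciferase reagent at ambient temperature.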
A number is an active result; - = inactive; ? = inconclusive; . = no result given; [ ] = remark or other dose. A selection: hits, their analogues and other compounds. The true share with any hit is near 9.3%. Calls come from the whole dose curve; as a rule, active = well fitted curve in the direction sought with a large enough effect; inconclusive = small, poorly fitted or top-dose-only effect, or another doubt; inactive = no such curve, though single readings can be large; an effect the other way counts as inactive or inconclusive.

SMILES	SMN2 splice up	ELG1 genotoxic	FLuc modulator	NPC1 prom act	ELG1 repair inh	Rab9 prom act
Cc1ccc(/C=N\Nc2nc3ccc(Cl)cc3[nH]2)o1	?	-	8.49µM	2.51µM	?	4.47µM
Cn1c(=O)c2c(nc(Cl)n2CCOc2ccccc2)n(C)c1=O	.	-	-	-	9.2µM	-
NC(=O)c1cc(S(=O)(=O)NCCc2ccc(Cl)cc2)cs1	.	-	-	-	-	-
COc1ccc(-c2cc(C(F)(F)F)nc(SCCC(=O)Nc3ccc(O)cc3)n2)cc1	-	.	-	.	.	.
O=C(CSc1nc2c([nH]c3ccccc32)c(=O)n1-c1ccc(F)cc1)NCc1ccc(F)cc1	.	.	-	.	.	.
N/C(=N\OC(=O)c1ccc(Cl)c(Cl)c1)c1ccccn1	14µM	?	0.76µM	3.2µM	?	4.5µM
O=C(CCCN1C(=O)/C(=C/c2cccs2)SC1=S)NNC(=O)c1ccncc1	-	-	-	-	-	-
CCOC(=O)C1CCN(c2c(NCCC(C)C)c(=O)c2=O)CC1	.	-	-	-	-	-
Cc1ccn2cc(C(=O)Nc3nnc(C)s3)nc2c1	.	?	15µM	?	?	3.2µM
Cc1cc(NC2CCCC2)n2nc(C)c(-c3ccccc3)c2n1	.	?	19µM	-	-	?
CCCC(=O)NNC(=O)CC(=O)Nc1ccccc1C(=O)O	.	-	-	-	-	-
Cc1ccc(C(=O)N/N=C/c2ccc(-c3cccc(Cl)c3)o2)cn1	.	-	?	-	?	-
COc1cc(/C=N/NC(=O)COc2cccc(F)c2)ccc1OS(=O)(=O)c1ccc(C)cc1	-	-	-	-	18µM	-
Cc1cccc(C)c1NC(=O)c1c(O)c2ccccc2[nH]c1=O	.	-	-	-	-	-
O=C(COc1ccccc1)Nc1nc(-c2ccc(S(=O)(=O)N3CCOCC3)cc2)cs1	-	-	-	-	?	-
O=C(/C=C/c1cccc([N+](=O)[O-])c1)N(c1ccccn1)c1ccccn1	.	-	-	-	-	-
Cc1cccc(NC(=S)NCc2ccccc2)c1C	.	-	-	-	-	-
O=C(Nc1cccnc1Cl)c1cc(-c2ccco2)on1	-	16.4µM	5.36µM	-	?	?
Cc1ccc(C(=O)Nc2ccccc2C(=O)NC(Cc2ccccc2)C(=O)O)cc1 (configuration not stated)	-	-	10.7µM	-	?	-
COC(=O)C(Cc1ccc(OC(=O)c2ccccc2Cl)cc1)N1Cc2ccccc2C1=O (configuration not stated)	-	-	?	?	?	3.98µM
COCCCNC(=O)c1ccc(Cn2c(SCc3cccc(C)c3)nc3cccnc32)cc1	.	.	11µM	.	.	.
Cc1ccc(CONC(=O)c2ccccc2)cc1	.	?	15µM	?	?	?
Cc1ccc(NC(=O)c2ccc(NS(=O)(=O)c3cccc4cccnc34)cc2)cc1	.	-	17µM	-	-	-[1.84 µM]
Cc1ccc(C)c(C(=O)CCC(=O)O)c1	.	-	-	-	-	-
Cc1ccc(NC(=O)c2cc(=O)c3ccccc3o2)cc1S(=O)(=O)N1CCCCC1	-	-	-	-	16.4µM	-
SMILES	SMN2 splice up	ELG1 genotoxic	FLuc modulator	NPC1 prom act	ELG1 repair inh	Rab9 prom act
COc1ccc(NC(=O)CN(C)CC(=O)Nc2ccc3c(c2)CCC3)cc1	-	-	-	-	-	-
COc1ccccc1NC(=S)NC(NC(=O)CC(C)C)C(Cl)(Cl)Cl (configuration not stated)	.	-	-	-	-	-
COc1ccc2nc(SCC(=O)/C(C#N)=C(\C)N)[nH]c2c1	.	?	8.5µM	1.1µM	?	0.63µM
Cn1cccc1C(=O)NC(=O)COC(=O)CNC(=O)CNC(=O)c1ccc(Cl)cc1Cl	-	-	-	-	-	-
COC(=O)CCC(=O)N1CN2CN(C(=O)CCC(=O)OC)CC([N+](=O)[O-])(C2)C1	.	-	-	-	?	-
Cc1ccsc1/C=N/NC(=O)c1sccc1C	11µM	?	5.4µM	2.5µM	?	3.2µM
COc1ccc(-c2cc(C(=O)OCC(=O)NC(C)C)c3ccccc3n2)cc1	-	-	6.7µM	-	?	-
